The values that follow come from PubChem BioAssay.

A short description of test [1]: sensitizers of A549 cells to miR-34 induction, primary screen, imaging, A549 dox-inducible miR-34, nuclei and caspase counts (AID 1347080;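 active = compounds whose cell count with miR-34 switched on is under 0.7 times the count with it off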). The conditions noted are these: A549 miR-34 inducible, Hoechst nuclei count, 48 h.
Test [2] can be described thus: phospholipid biosynthesis inhibitors in animal cells, primary screen, cell-based, LOPAC library, screen 4 (AID 1347384). The conditions noted are these: phospholipid biosynthesis inhibition screen, at 10 µM.
A short description of test [3]: viability rescue of complex I mutant cybrids, primary screen, cell-based, galactose medium, ATP luminescence (AID 1645843;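 active = z-score of at least 1.8 in each of two replicates, scored against plate mean and spread of sample wells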;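 note: positive z means more ATP and so rescue of galactose-driven cybrid death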). As to conditions: complex I mutant cybrid cells, 72 h, stronger effect = higher value.
Test [4] in a line: hESC survival regulators, cell-based (AID 493140).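 Note: cells exposed to compounds for four days before counting.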 The conditions noted are these: human embryonic stem cell survival screen; stronger effect = higher value.
Test [5] in a line: inhibitors of Cryptococcus chitosan production, flow cytometry, Cibacron Brilliant Red staining (AID 1347148).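 Note: compound exposure lasted three days at 37 degrees C.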 The conditions noted are these: Cryptococcus neoformans chitosan, stronger effect = lower value; at 10 µM unless noted. (In general: Flow cytometry measures light scatter and fluorescence of single cells or particles in a stream.)
Test [6] in a line: liver-stage malaria parasite growth inhibition, primary screen, cell-based, HepG2, luciferase luminescence, HepG2 viability (AID 624349; in the data active = parasite load remaining mostly below about 12%, no sharp cut-off; inactive = mostly above about 10%;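 note: 100% = mean of DMSO negative control wells on the same plate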). As to conditions: P. berghei liver stage in HepG2, luciferase luminescence, concentration not given here; parasite load remaining: stronger effect = lower value; viability: measured here: HepG2 viability without parasites.
Test [7] can be described thus: modifiers of HSF1 nuclear foci, imaging, Selleck Cancer Library (AID 1347162; in the data active = plate-normalised HSF1 focus index below about 0.46). As to conditions: human cells, at 10 µM; SSMD: measured here: HSF1 foci SSMD mean; cell count: measured here: cell number; plate-normalised HSF1 focus index: stronger effect = lower value.
Test [8] can be described thus: survival rescue of mitochondrial mutant cells in low glucose, primary screen, MELAS cybrids, Rieske KO mouse fibroblasts, CellTiter-Glo (AID 1508586;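 active = mean z-score across replicates of 1.96 or higher in either the MELAS or the Rieske mutant cell line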;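 note: z relative to plate mean and SD of compound and empty wells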). (In ATP-based viability assays light output follows the ATP content of the culture.)
Test [9] can be described thus: circadian clock period modulators, cell-based, LOPAC library, luminescence reporter (AID 2774).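 Note: values are relative to mean of DMSO wells on each plate.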 The conditions noted are these: circadian reporter cells, at 7 µM, actives lie on both sides.
In test [10] the test system is Hepatitis C virus NS3 helicase. The test is described as follows: HCV NS3 helicase inhibitors, primary screen, biochemical, fluorescence polarization, LOPAC1280 library (AID 687035; in the data active = inhibition above about 37%). The conditions noted are these: Purified HCV NS3 helicase, Cy5-dT15 ssDNA binding fluorescence polarization; stronger effect = higher value; concentration not given here. In general terms: Fluorescence polarisation rises when a labelled molecule tumbles more slowly, as on binding a larger partner.

Test [11] in a line: Cy5 fluorescence quenching or enhancement artefacts, artefact control for HCV NS3 helicase inhibitor project, biochemical, LOPAC1280 (AID 687037). As to conditions: Cy5-DNA-NS3h complex fluorescence interference counterscreen.
The target of test [12] is NAD(+) hydrolase SARM1 (Homo sapiens) (UniProt Q6SZW1). The test is described as follows: SARM1 TIR NADase inhibitors, cell lysate, NAD-Glo luminescence (AID 1508614;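 active = compound whose remaining NAD level is above about 45 nM, limit read from the data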;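 note: higher remaining NAD means stronger inhibition of SARM1 NADase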). As to conditions: SAM-TIR HEK293T lysate NADase, at 1 µM, stronger effect = higher value.
Test [13] concerns the target Mitogen-activated protein kinase 7 (Homo sapiens) (UniProt Q13164). The test is described as follows: ERK5 transactivation activators in reporter cells, primary screen, cell-based, HTS (AID 1508626;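 active = luciferase signal above three times the same-plate solvent-only control wells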;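 note: luciferase driven by Gal4-ERK5 fusion binding five Gal4 sites before minimal TATA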). The conditions noted are these: HeLa Gal4-ERK5 transactivation, 18 h, at 5 µM, stronger effect = higher value.
Where [14] appears, read: stronger effect = lower value, cell number ratio, induced over uninduced.
Where [15] appears, read: measured here: relative caspase fold change +Dox/-Dox.
Setting [16] is: measured here: total cells with miR-34 induction, stronger effect = lower value.
[17] abbreviates: measured here: total cells without miR-34 induction.

Molecules are shown by their SMILES. Several values for one entry are separate records, joined by “and”; a condition that tells them apart may be missing. Equal values may be shown once. Activity calls are given as the source filed them. Unless noted, the rule behind the calls is not given here.

Sequence of NAD(+) hydrolase SARM1 (Homo sapiens) (Q6SZW1 whole entry, looked up, the tested form may be a part): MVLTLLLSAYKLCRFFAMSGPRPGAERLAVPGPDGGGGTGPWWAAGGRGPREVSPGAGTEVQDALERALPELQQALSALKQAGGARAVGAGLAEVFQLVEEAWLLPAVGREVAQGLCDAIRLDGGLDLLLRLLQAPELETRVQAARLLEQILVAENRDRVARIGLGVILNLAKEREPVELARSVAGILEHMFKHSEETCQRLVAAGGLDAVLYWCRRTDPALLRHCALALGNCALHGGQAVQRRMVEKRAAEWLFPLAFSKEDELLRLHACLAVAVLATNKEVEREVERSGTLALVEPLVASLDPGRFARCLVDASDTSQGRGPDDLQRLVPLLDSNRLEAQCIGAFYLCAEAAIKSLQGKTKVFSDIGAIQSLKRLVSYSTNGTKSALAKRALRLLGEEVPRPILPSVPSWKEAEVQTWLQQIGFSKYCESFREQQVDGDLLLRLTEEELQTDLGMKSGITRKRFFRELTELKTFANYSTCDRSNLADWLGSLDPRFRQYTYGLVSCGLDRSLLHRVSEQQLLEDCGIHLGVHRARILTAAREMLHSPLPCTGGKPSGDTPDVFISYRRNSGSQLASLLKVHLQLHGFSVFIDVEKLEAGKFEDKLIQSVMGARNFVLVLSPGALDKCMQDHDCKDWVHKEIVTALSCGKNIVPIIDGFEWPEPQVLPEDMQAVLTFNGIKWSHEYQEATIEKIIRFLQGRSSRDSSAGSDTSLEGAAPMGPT
Sequence of Mitogen-activated protein kinase 7 (Homo sapiens) (Q13164 whole entry, looked up, the tested form may be a part): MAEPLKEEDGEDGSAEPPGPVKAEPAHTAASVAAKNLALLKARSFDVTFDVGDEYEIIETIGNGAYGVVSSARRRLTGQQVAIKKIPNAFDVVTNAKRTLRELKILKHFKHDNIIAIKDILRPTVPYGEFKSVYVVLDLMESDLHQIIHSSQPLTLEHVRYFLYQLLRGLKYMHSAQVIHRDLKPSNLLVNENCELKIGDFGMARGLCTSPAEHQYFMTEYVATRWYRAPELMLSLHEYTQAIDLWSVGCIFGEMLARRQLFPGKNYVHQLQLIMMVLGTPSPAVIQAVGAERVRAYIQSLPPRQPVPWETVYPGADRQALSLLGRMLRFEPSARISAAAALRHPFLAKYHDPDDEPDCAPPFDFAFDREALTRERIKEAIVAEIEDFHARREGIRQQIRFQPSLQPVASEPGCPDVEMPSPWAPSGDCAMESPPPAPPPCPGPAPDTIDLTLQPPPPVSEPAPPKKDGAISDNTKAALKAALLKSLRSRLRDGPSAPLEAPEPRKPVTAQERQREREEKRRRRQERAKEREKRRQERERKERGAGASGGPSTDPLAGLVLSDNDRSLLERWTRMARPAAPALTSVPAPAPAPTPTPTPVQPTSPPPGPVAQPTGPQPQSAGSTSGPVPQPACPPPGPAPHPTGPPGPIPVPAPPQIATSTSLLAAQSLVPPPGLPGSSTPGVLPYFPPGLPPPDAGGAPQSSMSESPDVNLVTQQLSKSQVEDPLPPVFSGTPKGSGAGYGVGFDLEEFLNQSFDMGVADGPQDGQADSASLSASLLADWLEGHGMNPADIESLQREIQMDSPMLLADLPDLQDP

On to `CO[C@H]1O[C@@H]2O[C@]3(C)CC[C@@H]4[C@@H](C)CC[C@H]([C@H]1C)[C@]24OO3`, for which the fold change in [1] (setting [14]) was 0.984 (inactive); in [1] (setting [15]) it was 1.93. The cell count in [1] (setting [16]) is 9680; in test [1] (setting [17]), 9830. In [2], the molecule was called inactive. Moreover, the z-score in test [3] is -0.71 (inactive).

Consider `COCc1cc(O)c(O)c(O)c1-c1c(COC)cc(O)c(O)c1O`, for which the survival in test [4] is 106 (inactive). The fold change in test [1] (setting [14]) is 1.2 (inactive); in test [1] (setting [15]) it was 0.626. The cell count stood at 3710 in [1] (setting [16]) and 3100 in [1] (setting [17]). The fold fluorescence in test [5] is 5.4 [at 147.8 µM] (inactive).

Regarding `O=C(CCSCc1ccco1)NNC(=O)N1Cc2ccccc2Oc2ccc(Cl)cc21`, the fold change in [1] (setting [14]) is 0.969 (inactive); in test [1] (setting [15]) it was 0.669. Also, the cell count in [1] (setting [16]) worked out at 7850; in test [1] (setting [17]) it was 8100. For the same molecule, the outcome in [2] was inactive. In addition, the z-score in test [3] was 1.58 (inactive).

As for `CCCCCCCCCCCCCC(=O)N[C@@H](C)[C@H](O)c1ccccc1`, in test [4], the survival is 95 (inactive). The fold change in [1] (setting [14]) is 0.995 (inactive); in test [1] (setting [15]) it was 0.985. The cell count in test [1] (setting [16]) turned out to be 6160; in test [1] (setting [17]), 6200. Moreover, the fold fluorescence in test [5] was 3.67 (inactive) and 4.53 (inactive).

As for `N[C@@H]1CCCC[C@H]1N.O=C(O)C(=O)O.[Pt]`, in [6], the parasite load remaining was 182% (inactive). Further, the viability in test [6] came to 134%. The fold change was 0.972 (inactive) in test [1] (setting [14]) and 1.18 in test [1] (setting [15]). For the same molecule, the values for the cell count in test [1] (setting [16]), in test [1] (setting [17]) and in [7] were 4570, 4710 and 7520, respectively. In test [7], this molecule registered an SSMD of 1.36. Moreover, the plate-normalised HSF1 focus index in test [7] is 1.09 (inactive). Further, the z-score in test [8] (MELAS cybrid survival, CellTiter-Glo 48 h, stronger effect = higher value) was 0.335 (inactive); in test [8] (Rieske KO mouse fibroblast survival, CellTiter-Glo 72 h), -0.474; in [3], 1.01 (inactive).

In the case of `C[C@@H](NCCc1ccc(O)cc1)[C@@H](O)c1ccc(O)cc1`, in [9], the period change was 0.07 h (inactive). Further, in [10], the inhibition was 0% (inactive). The fluorescence ratio (interference) in [11] was 0.9 (inactive). The values for the fold change in [1] (setting [14]) and in [1] (setting [15]) were 0.982 (inactive) and 1.22, respectively. Further, the cell count in test [1] (setting [16]) was 10600; in test [1] (setting [17]), 10800. Moreover, the call in test [2] was inactive. For the same molecule, in test [12], the remaining NAD was 10 nM (inactive). The z-score in [3] is 0.51 (inactive).

`CC(C)(NS(=O)(=O)c1ccc(Oc2ccc(F)cc2)cc1)C(=O)NO`: the fold change in test [1] (setting [14]) is 1.15 (inactive); in test [1] (setting [15]), 0.625. The cell count in test [1] (setting [16]) was determined as 7840; in test [1] (setting [17]), 6810. Moreover, in test [2], the result was inactive. The z-score in [3] was -1.27 (inactive).

For `CCCCS(=N)(=O)CC[C@H](N)C(=O)O` (some centres undefined), the period change in test [9] was -0.045 h (inactive). In addition, the inhibition in test [10] was -2% (inactive). In addition, the fluorescence ratio (interference) in test [11] was 1 (inactive). The fold change was 0.972 (inactive) in test [1] (setting [14]) and 2.07 in [1] (setting [15]). In addition, the cell count was 9810 in test [1] (setting [16]) and 10100 in [1] (setting [17]). In [2], the outcome was inactive. Besides, the luciferase signal in test [13] is 48 AU (inactive). The z-score in test [3] is -0.84 (inactive).

As for `COCCCCCCCCCCCC(=O)O`, in [4], the survival is 81.7 (inactive). The fold change in test [1] (setting [14]) is 0.981 (inactive); in test [1] (setting [15]), 1.11. The cell count in test [1] (setting [16]) was 5900; in test [1] (setting [17]), 6020. For the same molecule, the fold fluorescence in [5] is 7.84 (inactive).

Regarding `CC[C@H]1OC(=O)[C@H](C)C(O[C@H]2C[C@@](C)(OC)[C@@H](O)[C@H](C)O2)[C@H](C)[C@@H](OC2O[C@H](C)C[C@H](N(C)C)[C@H]2O)[C@](C)(O)C[C@@H](C)CN(C)[C@H](C)[C@@H](O)[C@]1(C)O` (some centres undefined), the fold change in test [1] (setting [14]) was 1.06 (inactive); in [1] (setting [15]) it was 1.99. Further, the cell count in test [1] (setting [16]) is 10100; in [1] (setting [17]), 9500. The molecule was classed as inactive in [2]. In addition, the z-score in [3] is -0.895 (inactive).

The viability is a read-out of living cells in per cent, often relative to untreated cells. As a reminder, the inhibition is the change of the read-out against control, counted positive when it falls.
